The values that follow come from PubChem BioAssay (NCI).

Values joined by “and” are separate entries in the source; they are usually repeats but may differ in a detail not shown here. Equal entries are not always repeated. About 83,000 compounds went through this panel and 20% of them were active in at least one assay; those are over-represented in the sample as a whole.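 Cell lines were cultured in 96-well plates, exposed to a single compound concentration, and assessed for percent growth 48 hours later.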 Active and inactive are the calls of the source. Rule for the calls: active = growth percent below 10; inactive = the rest.

Some test systems named below: HCT-15 colon; HT29 colon; SNB-75 CNS; SNB-19 CNS; PC-3 prostate; SK-MEL-5 melanoma; UACC-62 melanoma; LOX IMVI melanoma; SK-MEL-28 melanoma.
Common to all, as to experiment: NCI-60 one-dose screen, 48 h (100 = growth as untreated, 0 = no growth, -100 = all killed)
In the next assay the test system is U251 CNS. Particulars: 10 µM unless noted.

`O=[N+]([O-])c1ccc2c(N=Nc3ccc4ccccc4c3O)c(O)cc(S(=O)(=O)O)c2c1`: the growth with HCT-15 colon (10 µM unless noted) was 85.1% (inactive); in the assay on HT29 colon (10 µM unless noted) it was 104% (inactive); in the assay with SNB-75 CNS (10 µM unless noted), 105% (inactive); in the assay with SNB-19 CNS (10 µM unless noted), 79.7% (inactive); in the assay with U251 CNS, 57.7% (inactive); in the assay on PC-3 prostate (10 µM unless noted) it was 77.2% (inactive). In addition, the growth with SK-MEL-5 melanoma (10 µM unless noted) was 85% (inactive); with UACC-62 melanoma (10 µM unless noted) it was 79.4% (inactive); with LOX IMVI melanoma (10 µM unless noted) it was 66.2% (inactive); in the assay on SK-MEL-28 melanoma (10 µM unless noted), 98.8% (inactive).
Take `O=[N+]([O-])c1ccc(N=Nc2ccc(O)cc2O)cc1`: the growth is 36.9% (inactive) in the assay with HCT-15 colon (10 µM unless noted); 75.7% (inactive) in the assay with HT29 colon (10 µM unless noted); 70.3% (inactive) with SNB-75 CNS (10 µM unless noted); 53.7% (inactive) in the assay with SNB-19 CNS (10 µM unless noted); 38.4% (inactive) in the assay on U251 CNS; 32.1% (inactive) in the assay with PC-3 prostate (10 µM unless noted). Besides, the growth in the assay on SK-MEL-5 melanoma (10 µM unless noted) was 43.3% (inactive); in the assay on UACC-62 melanoma (10 µM unless noted) it was 36.4% (inactive); in the assay on LOX IMVI melanoma (10 µM unless noted), 51.8% (inactive); in the assay with SK-MEL-28 melanoma (10 µM unless noted), 44.2% (inactive).
`CCOC(=O)/C(=C\c1ccc(-c2ccccc2)cc1)C(C)=O`: the growth is 94.5% (inactive) with HCT-15 colon (10 µM unless noted); 104% (inactive) in the assay with HT29 colon (10 µM unless noted); 88% (inactive) in the assay with SNB-75 CNS (10 µM unless noted); 99.9% (inactive) in the assay with SNB-19 CNS (10 µM unless noted); 103% (inactive) in the assay with U251 CNS; 107% (inactive) with PC-3 prostate (10 µM unless noted). Further, the growth in the assay on SK-MEL-5 melanoma (10 µM unless noted) is 98.7% (inactive); in the assay with UACC-62 melanoma (10 µM unless noted) it was 94.6% (inactive); in the assay on LOX IMVI melanoma (10 µM unless noted) it was 98.4% (inactive); with SK-MEL-28 melanoma (10 µM unless noted), 99.1% (inactive).
Regarding `Nc1nc(N)c2c(ccc3c2ccn3Cc2cccc([N+](=O)[O-])c2)n1`, the growth was -84.6% (active) with HCT-15 colon (10 µM unless noted); -60% (active) in the assay on HT29 colon (10 µM unless noted); -89.8% (active) in the assay with SNB-75 CNS (10 µM unless noted); -92.2% (active) with SNB-19 CNS (10 µM unless noted); -87.9% (active) with U251 CNS; -54.1% (active) with PC-3 prostate (10 µM unless noted). Also, the growth in the assay on SK-MEL-5 melanoma (10 µM unless noted) was -98% (active); in the assay with UACC-62 melanoma (10 µM unless noted), -94.8% (active); in the assay on LOX IMVI melanoma (10 µM unless noted), -83.4% (active); with SK-MEL-28 melanoma (10 µM unless noted), -97.1% (active).
In the case of `CCCCCCCCCCCCCCCCCCOP(=O)([O-])OC1CC[N+](C)(C)CC1`, the growth in the assay on HCT-15 colon (10 µM unless noted) is -50% (active) and -67.9% (active); with HT29 colon (10 µM unless noted) it was 2.35% (active) and -29.9% (active); in the assay on SNB-75 CNS (10 µM unless noted), 10.6% (inactive) and -41.7% (active); in the assay with SNB-19 CNS (10 µM unless noted), -29.2% (active) and -65.1% (active); in the assay on U251 CNS it was -35.1% (active) and -68.1% (active); in the assay on PC-3 prostate (10 µM unless noted), -50.8% (active) and -75.1% (active). The growth with SK-MEL-5 melanoma (10 µM unless noted) was 38.7% (inactive) and 20% (inactive); in the assay on UACC-62 melanoma (10 µM unless noted), 25.3% (inactive) and 37.2% (inactive); in the assay with LOX IMVI melanoma (10 µM unless noted) it was 11.4% (inactive) and -3.66% (active); in the assay with SK-MEL-28 melanoma (10 µM unless noted), 57.3% (inactive).
`CN(C)C(=O)c1ccc(SC(=S)NCc2ccccc2)cc1`: the growth was 92.2% (inactive) in the assay with HCT-15 colon (10 µM); -35.1% (active) in the assay on HCT-15 colon (100 µM); 107% (inactive) with HT29 colon (10 µM); -62% (active) in the assay with HT29 colon (100 µM); 110% (inactive) in the assay on SNB-75 CNS (10 µM); 1.41% (active) in the assay with SNB-75 CNS (100 µM). The growth in the assay with U251 CNS was 16.7% [100 µM] (inactive); in the assay with PC-3 prostate (10 µM), 97.1% (inactive); in the assay on PC-3 prostate (100 µM) it was 17.6% (inactive); with SK-MEL-5 melanoma (10 µM), 102% (inactive); with SK-MEL-5 melanoma (100 µM), -53.1% (active); in the assay with UACC-62 melanoma (10 µM), 103% (inactive). Further, the growth was 1.05% (active) in the assay on UACC-62 melanoma (100 µM), 87.5% (inactive) in the assay with LOX IMVI melanoma (10 µM unless noted), 106% (inactive) with SK-MEL-28 melanoma (10 µM) and -34.8% (active) in the assay with SK-MEL-28 melanoma (100 µM).
For the compound `O=C(Nc1cccc(Br)c1)Oc1cccc2cccnc12`, the growth in the assay on HCT-15 colon (10 µM) is 94.1% (inactive); with HCT-15 colon (100 µM), 5.53% (active); in the assay with HT29 colon (10 µM) it was 92.1% (inactive); with HT29 colon (100 µM) it was 57.8% (inactive); in the assay on SNB-75 CNS (10 µM) it was 83.4% (inactive); with SNB-75 CNS (100 µM), 41.6% (inactive). Moreover, the growth in the assay on SNB-19 CNS (10 µM) was 100% (inactive); with SNB-19 CNS (100 µM), 48.7% (inactive); in the assay on PC-3 prostate (10 µM) it was 92.9% (inactive); in the assay with PC-3 prostate (100 µM) it was 11.7% (inactive); in the assay with SK-MEL-5 melanoma (10 µM) it was 101% (inactive); in the assay on SK-MEL-5 melanoma (100 µM), 2.15% (active). The growth with UACC-62 melanoma (10 µM) is 97.5% (inactive); in the assay with UACC-62 melanoma (100 µM), 11.7% (inactive); in the assay with LOX IMVI melanoma (10 µM), 102% (inactive); in the assay on LOX IMVI melanoma (100 µM), -3.16% (active); with SK-MEL-28 melanoma (10 µM), 105% (inactive); in the assay with SK-MEL-28 melanoma (100 µM), 48.2% (inactive).
As for `CC(=O)C(=Cc1ccc(C=C(C(C)=O)C(C)=O)cc1)C(C)=O`, the growth with HCT-15 colon (10 µM unless noted) was -32.7% (active); with HT29 colon (10 µM unless noted), -60.5% (active); in the assay with SNB-75 CNS (10 µM unless noted), 73.1% (inactive); in the assay with SNB-19 CNS (10 µM unless noted), 19.1% (inactive); with U251 CNS it was -23.7% (active); in the assay on PC-3 prostate (10 µM unless noted), 2.43% (active). For the same compound, the growth is 72.8% (inactive) in the assay with SK-MEL-5 melanoma (10 µM unless noted), -41.6% (active) with UACC-62 melanoma (10 µM unless noted), -97.8% (active) with LOX IMVI melanoma (10 µM unless noted) and -34.8% (active) in the assay on SK-MEL-28 melanoma (10 µM unless noted).
In the case of `Cc1ccnc2c1ccc1c(C)ccnc12`, the growth with HCT-15 colon (10 µM unless noted) was 20.9% (inactive); in the assay with HT29 colon (10 µM unless noted), 17.7% (inactive); with SNB-75 CNS (10 µM unless noted) it was 52.4% (inactive); in the assay with SNB-19 CNS (10 µM unless noted), 21.9% (inactive); in the assay with U251 CNS, 7.48% (active); in the assay with PC-3 prostate (10 µM unless noted), 22% (inactive). Further, the growth in the assay with SK-MEL-5 melanoma (10 µM unless noted) was 18.3% (inactive); in the assay on UACC-62 melanoma (10 µM unless noted), 2.66% (active); with LOX IMVI melanoma (10 µM unless noted), 2.99% (active); in the assay on SK-MEL-28 melanoma (10 µM unless noted), 20.7% (inactive).
Turning to `S=C(NCCNC(=S)[S][Sn]([c]1ccccc1)([c]1ccccc1)[c]1ccccc1)[S][Sn]([c]1ccccc1)([c]1ccccc1)[c]1ccccc1`, the growth in the assay on HCT-15 colon (10 µM unless noted) is -73.8% (active); in the assay on HT29 colon (10 µM unless noted), -93.1% (active); with SNB-75 CNS (10 µM unless noted), -60.8% (active); in the assay on SNB-19 CNS (10 µM unless noted), -92.8% (active); with U251 CNS, -100% (active); in the assay with PC-3 prostate (10 µM unless noted), -82.5% (active). In addition, the growth was -100% (active) with SK-MEL-5 melanoma (10 µM unless noted), -64.1% (active) in the assay with UACC-62 melanoma (10 µM unless noted), -86.5% (active) in the assay with LOX IMVI melanoma (10 µM unless noted) and -98.8% (active) with SK-MEL-28 melanoma (10 µM unless noted).
On to `CCCCCCCCCCCCCCCCN(CC)CC`, for which the growth was -90.2% (active) in the assay with HCT-15 colon (10 µM unless noted); -56.8% (active) in the assay on HT29 colon (10 µM unless noted); -22.6% (active) in the assay with SNB-75 CNS (10 µM unless noted); -87.9% (active) with SNB-19 CNS (10 µM unless noted); -66.8% (active) in the assay on U251 CNS; 0.915% (active) in the assay with PC-3 prostate (10 µM unless noted). The growth with SK-MEL-5 melanoma (10 µM unless noted) is -97.7% (active); with UACC-62 melanoma (10 µM unless noted) it was -86.6% (active); in the assay on LOX IMVI melanoma (10 µM unless noted) it was -100% (active); with SK-MEL-28 melanoma (10 µM unless noted), -91% (active).
